Experimental data taken from the supplement of paper PMC11741263, “Chemoproteomic Profiling of C. albicans for Characterization of Anti-fungal Kinase Inhibitors” (bioRxiv, 2025).

Compound: Cc1[nH]nc2ccc(-c3cc(OC[C@@H](N)Cc4ccccc4)cnc3-c3ccoc3)cc12
Test: MIB bead binding, log2 fold change vs DMSO (log2 ratio); higher = less competition (weaker engagement)

Sequence of UniProt P36507 (P36507 whole entry, looked up): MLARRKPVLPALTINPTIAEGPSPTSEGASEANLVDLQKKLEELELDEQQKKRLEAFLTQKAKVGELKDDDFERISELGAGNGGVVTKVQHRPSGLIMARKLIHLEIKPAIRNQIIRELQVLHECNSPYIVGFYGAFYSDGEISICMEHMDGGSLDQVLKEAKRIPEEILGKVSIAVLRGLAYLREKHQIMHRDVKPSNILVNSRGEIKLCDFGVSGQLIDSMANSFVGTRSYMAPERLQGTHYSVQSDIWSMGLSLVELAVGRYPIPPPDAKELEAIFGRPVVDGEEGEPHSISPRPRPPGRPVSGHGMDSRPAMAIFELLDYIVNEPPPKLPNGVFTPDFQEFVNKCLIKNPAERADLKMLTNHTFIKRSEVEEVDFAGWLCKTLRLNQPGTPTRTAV
Sequence of UniProt Q5AHG6 (Q5AHG6 whole entry): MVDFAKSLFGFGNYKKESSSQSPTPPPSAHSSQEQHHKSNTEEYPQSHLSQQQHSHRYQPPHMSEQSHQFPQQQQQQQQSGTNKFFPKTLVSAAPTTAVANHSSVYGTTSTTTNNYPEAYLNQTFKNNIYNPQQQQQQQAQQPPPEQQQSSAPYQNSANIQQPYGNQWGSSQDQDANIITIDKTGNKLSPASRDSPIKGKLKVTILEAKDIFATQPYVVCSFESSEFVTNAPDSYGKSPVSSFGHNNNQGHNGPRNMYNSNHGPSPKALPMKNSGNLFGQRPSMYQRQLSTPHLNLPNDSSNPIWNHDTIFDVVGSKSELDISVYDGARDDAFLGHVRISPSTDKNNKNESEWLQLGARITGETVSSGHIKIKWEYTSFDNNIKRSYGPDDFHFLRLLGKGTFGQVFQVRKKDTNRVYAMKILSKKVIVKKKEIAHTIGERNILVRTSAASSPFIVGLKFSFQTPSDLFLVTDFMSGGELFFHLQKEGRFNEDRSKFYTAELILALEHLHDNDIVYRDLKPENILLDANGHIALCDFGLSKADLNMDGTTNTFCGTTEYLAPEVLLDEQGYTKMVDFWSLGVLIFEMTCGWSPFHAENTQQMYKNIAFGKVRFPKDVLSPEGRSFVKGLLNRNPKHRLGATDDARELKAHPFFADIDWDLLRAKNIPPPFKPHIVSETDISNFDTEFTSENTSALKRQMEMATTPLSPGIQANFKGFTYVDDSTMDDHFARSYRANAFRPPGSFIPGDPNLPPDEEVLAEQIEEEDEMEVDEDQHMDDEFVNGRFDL
Sequence of UniProt O75460 (O75460 whole entry, looked up): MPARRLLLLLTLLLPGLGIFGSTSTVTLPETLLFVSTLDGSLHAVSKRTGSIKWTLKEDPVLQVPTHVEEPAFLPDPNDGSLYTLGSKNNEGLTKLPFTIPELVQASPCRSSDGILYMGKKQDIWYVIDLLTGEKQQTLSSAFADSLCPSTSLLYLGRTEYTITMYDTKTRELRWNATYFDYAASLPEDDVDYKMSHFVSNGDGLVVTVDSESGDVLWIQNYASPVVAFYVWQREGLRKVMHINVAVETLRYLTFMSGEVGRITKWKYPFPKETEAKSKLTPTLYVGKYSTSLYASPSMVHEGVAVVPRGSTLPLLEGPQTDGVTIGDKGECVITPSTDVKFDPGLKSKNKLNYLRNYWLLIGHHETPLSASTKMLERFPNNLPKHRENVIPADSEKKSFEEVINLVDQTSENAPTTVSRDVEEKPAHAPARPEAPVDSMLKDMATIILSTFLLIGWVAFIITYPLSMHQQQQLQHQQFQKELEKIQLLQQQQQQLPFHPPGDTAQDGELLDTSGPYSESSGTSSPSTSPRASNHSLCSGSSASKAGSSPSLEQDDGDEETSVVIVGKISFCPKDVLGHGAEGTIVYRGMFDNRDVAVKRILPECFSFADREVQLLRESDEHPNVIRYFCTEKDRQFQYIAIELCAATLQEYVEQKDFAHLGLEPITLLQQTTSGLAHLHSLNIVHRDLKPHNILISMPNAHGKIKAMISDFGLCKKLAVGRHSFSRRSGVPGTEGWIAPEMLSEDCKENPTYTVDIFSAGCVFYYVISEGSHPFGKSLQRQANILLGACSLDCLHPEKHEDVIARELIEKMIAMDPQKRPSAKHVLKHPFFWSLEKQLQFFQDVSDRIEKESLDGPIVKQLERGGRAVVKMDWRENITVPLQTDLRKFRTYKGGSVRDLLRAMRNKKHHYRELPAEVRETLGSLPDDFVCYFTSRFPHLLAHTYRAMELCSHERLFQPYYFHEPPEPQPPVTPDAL
Sequence of UniProt Q59W62 (Q59W62 whole entry): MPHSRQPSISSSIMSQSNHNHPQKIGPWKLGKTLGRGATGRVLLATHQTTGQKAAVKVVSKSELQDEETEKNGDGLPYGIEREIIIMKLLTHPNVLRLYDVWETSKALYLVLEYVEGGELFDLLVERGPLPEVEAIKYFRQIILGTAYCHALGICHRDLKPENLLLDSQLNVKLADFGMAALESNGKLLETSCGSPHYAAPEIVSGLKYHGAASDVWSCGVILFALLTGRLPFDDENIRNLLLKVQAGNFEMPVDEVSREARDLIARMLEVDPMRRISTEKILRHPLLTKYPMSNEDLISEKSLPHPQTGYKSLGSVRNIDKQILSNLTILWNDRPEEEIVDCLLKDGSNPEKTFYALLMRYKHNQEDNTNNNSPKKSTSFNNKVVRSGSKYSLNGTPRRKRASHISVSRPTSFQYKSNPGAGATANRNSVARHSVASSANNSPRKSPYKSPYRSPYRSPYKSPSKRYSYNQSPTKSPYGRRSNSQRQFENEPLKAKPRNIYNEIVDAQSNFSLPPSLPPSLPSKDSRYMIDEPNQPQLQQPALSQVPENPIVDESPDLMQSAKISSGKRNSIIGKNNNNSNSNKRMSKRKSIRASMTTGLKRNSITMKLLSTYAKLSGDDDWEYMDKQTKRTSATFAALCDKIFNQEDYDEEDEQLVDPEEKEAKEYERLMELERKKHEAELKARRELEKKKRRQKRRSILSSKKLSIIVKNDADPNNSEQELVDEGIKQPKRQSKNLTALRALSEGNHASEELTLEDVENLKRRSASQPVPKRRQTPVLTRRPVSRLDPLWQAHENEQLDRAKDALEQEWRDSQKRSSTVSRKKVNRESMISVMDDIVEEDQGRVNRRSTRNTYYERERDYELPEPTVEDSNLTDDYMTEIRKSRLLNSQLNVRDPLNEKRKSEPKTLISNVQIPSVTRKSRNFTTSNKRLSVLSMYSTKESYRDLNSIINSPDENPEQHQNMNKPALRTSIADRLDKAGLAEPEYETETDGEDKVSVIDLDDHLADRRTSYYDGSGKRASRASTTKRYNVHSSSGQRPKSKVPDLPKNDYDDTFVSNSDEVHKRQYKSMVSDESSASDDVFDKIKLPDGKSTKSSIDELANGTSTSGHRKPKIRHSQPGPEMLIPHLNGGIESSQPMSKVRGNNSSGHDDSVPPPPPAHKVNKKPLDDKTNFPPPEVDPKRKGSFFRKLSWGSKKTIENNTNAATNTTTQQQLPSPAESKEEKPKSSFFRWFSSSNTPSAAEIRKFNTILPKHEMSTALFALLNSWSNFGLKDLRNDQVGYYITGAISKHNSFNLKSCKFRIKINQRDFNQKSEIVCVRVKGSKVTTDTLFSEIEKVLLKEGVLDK
Sequence of UniProt P50613 (P50613 whole entry, looked up): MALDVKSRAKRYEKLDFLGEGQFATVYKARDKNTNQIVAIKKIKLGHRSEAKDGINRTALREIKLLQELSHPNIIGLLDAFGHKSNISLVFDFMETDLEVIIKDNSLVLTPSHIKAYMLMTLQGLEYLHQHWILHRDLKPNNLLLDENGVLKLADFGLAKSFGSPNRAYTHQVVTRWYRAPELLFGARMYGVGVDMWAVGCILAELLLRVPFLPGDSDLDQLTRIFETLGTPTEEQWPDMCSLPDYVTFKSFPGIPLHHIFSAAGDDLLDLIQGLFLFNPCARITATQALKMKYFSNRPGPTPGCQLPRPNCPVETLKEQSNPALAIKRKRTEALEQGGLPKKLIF
Sequence of UniProt Q9BVS4 (Q9BVS4 whole entry, looked up): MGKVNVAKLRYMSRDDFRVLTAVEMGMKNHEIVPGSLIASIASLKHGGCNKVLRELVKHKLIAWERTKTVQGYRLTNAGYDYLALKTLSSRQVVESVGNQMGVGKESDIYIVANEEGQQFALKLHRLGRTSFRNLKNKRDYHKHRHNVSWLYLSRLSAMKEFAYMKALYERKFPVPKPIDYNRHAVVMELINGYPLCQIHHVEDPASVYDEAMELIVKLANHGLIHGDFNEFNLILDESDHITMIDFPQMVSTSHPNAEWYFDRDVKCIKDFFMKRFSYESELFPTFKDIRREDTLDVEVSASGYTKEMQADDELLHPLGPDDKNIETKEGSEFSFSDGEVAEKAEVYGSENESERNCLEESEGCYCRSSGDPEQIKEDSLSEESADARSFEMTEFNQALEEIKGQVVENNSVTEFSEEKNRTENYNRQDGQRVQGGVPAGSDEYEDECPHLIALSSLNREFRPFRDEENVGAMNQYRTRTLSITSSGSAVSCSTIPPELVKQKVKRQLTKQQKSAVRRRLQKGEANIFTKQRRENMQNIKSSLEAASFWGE
Sequence of UniProt Q9HGY5 (Q9HGY5 whole entry): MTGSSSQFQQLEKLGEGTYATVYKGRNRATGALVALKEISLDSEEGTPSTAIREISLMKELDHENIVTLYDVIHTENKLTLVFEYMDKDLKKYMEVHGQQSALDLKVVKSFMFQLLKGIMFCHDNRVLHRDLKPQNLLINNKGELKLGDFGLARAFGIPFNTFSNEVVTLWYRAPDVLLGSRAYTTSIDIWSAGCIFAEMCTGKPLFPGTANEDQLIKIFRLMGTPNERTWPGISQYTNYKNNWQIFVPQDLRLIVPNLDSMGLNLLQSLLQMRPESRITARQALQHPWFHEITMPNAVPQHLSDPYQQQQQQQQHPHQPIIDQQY

Target | MIB bead binding (log2) (0.1 µM) | MIB bead binding (log2) (1 µM) | MIB bead binding (log2) (10 µM)
SCH9 (UniProt Q5AHG6) | -0.2 | -0.178 | -1.05
PHO85 (UniProt Q9HGY5) | 0.238 | 0.232 | -0.87
MCK1 | -0.0754 | 0.0618 | -1.02
CAALFM_C106360WA | -0.234 | -0.165 | 
CAK1 (UniProt P50613) | -0.167 | 0.067 | -2.18
orf19.3456 | -0.328 | -0.791 | 
HSL1 (UniProt Q5AG71) | 0.351 | 0.197 | -0.67
SHA3 | -0.155 | -0.569 | -1.8
CEK1 | -0.256 | -0.317 | -1.74
CBK1 (UniProt Q5AP53) | 0.0978 | -0.0808 | -0.759
POM1 | -0.418 | -0.345 | -2.53
AKL1 | -0.106 | -1.01 | -5.4
KSP1 | 0.0498 | -0.354 | -0.384
IKS1 | -0.323 | -0.0927 | 
CTK1 | -0.0626 | -0.159 | 
orf19.4575 | -0.428 | -0.272 | -2.61
CMK2 | 0.0395 | 0.585 | 
FPK1 | 0.0443 | -0.0445 | -0.41
NIK1 (UniProt Q5A599) | -0.731 | 0.254 | 
orf19.6492 | -0.282 | -0.0346 | -3.3
IRE1 (UniProt O75460) | -0.11 | 0.0485 | -0.0877
RIM11 | -0.208 | -0.891 | -3.89
KIN2 | -0.0805 | -0.118 | -0.154
orf19.4144 | -0.0982 | -0.112 | -2.63
GIN4 (UniProt Q59W62) | -0.016 | -0.162 | -0.625
CDC7 (UniProt O00311) | -0.0168 | -0.237 | 
ENV7 | -0.351 | 0.16 | -1.89
SNF1 (UniProt P52497) | -0.272 | -0.136 | -1.78

Target | MIB bead binding (log2) (0.1 µM) | MIB bead binding (log2) (1 µM) | MIB bead binding (log2) (10 µM)
RTK1 | 0.0613 | 0.118 | -1.04
Yck22 | -0.049 | -0.35 | -2.01
YCK2 | -0.488 | -1.75 | -3.65
HRR25 | -0.165 | -0.114 | -1.89
TOR1 | -0.226 | 0.207 | -1.59
RIO2 (UniProt Q9BVS4) | -0.284 | -0.263 | -1.23
NPR1 (UniProt P16066) | 0.0428 | -0.0888 | -0.75
PKH3 | -0.246 | -0.128 | -0.466
RIM8 (UniProt Q9UW13) | -0.206 | -0.122 | -2.22
HST7 | 0.106 | -0.0777 | -1.68
HOG1 (UniProt Q92207) | 0.146 | 0.244 | -0.916
KIN3 | 0.0483 | 0.0107 | -0.586
YPK1 | -0.0854 | -0.539 | -1.48
TPK2 | -0.0872 | 0.0369 | -2.41
CDC28 (UniProt P43063) | 0.12 | 0.127 | -0.931
SSK2 | -0.564 | -0.847 | -2.24
MKC1 | -0.00282 | 0.0129 | -1.76
YAK1 | -0.229 | -0.0276 | -2.8
SAK1 | 0.0968 | -0.223 | -0.482
CKA2 | 0.0997 | 0.026 | -1.17
orf19.4518 | -0.0101 | -0.0109 | -0.0364
HRK1 | -0.0934 | 0.0301 | -0.517
PBS2 | -0.000679 | -0.0528 | -0.766
MKK2 (UniProt P36507) | 0.148 | -0.183 | -1.11
CMK1 | 0.142 | 0.154 | -0.566
CKA1 | -0.241 | 0.0806 | -2.47
RCK2 | -0.0134 | -0.109 | -0.886
